Shown are actives, neighbours in structure and some others; about 11% of the full set was active somewhere.
USP28 block – inhibitors of human USP28 deubiquitinase; inhibition, % at 25 µM; AID 1645857, 2021; purified USP28, Ub-rhodamine cleavage fluorescence, 30 min; Ubiquitin carboxyl-terminal hydrolase 28 (Homo sapiens), Q96RU2; hit rate 3% among 47,000
OTUD3 inh – inhibitors of human OTUD3 deubiquitinase; OTU domain-containing protein 3 (Homo sapiens), Q5T2D3; purified OTUD3, Ub-rhodamine fluorescence, 2 h; inhibition, % at 25 µM; hit rate 0.7% among 47,000; AID 1645858, 2021
USP17 inh – inhibitors of human USP17 deubiquitinase; Ubiquitin carboxyl-terminal hydrolase 17-like protein 5 (Homo sapiens), A8MUK1; purified USP17, Ub-rhodamine cleavage fluorescence, 3 h; inhibition, % at 50 µM; hit rate 6.5% among 47,000
USP30 block – inhibitors of human USP30 deubiquitinase; Ubiquitin carboxyl-terminal hydrolase 30 (Homo sapiens), Q70CQ3; purified USP30, Ub-rhodamine cleavage fluorescence; inhibition, % at 25 µM; hit rate 5.3% among 47,000; AID 1645860, 2021
Target sequence (Q70CQ3 whole entry, looked up): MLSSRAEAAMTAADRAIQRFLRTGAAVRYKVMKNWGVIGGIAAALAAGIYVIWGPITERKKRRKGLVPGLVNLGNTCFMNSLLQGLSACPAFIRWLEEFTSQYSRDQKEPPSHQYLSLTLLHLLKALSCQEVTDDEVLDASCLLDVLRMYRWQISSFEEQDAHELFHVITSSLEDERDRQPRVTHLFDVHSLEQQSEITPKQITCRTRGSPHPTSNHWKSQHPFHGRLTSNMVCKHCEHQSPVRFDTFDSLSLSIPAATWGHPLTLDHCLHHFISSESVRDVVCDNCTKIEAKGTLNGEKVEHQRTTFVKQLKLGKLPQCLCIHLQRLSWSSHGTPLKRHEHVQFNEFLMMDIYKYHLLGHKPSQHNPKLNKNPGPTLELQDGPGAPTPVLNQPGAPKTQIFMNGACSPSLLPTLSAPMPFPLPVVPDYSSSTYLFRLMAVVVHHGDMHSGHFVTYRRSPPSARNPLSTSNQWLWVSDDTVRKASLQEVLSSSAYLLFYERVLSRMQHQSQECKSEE
* hit, by the source's call. No stated cut-off is given here; in the data, active means inhibition above about 30%; inactive means the rest.

How did O=S(=O)(O)c1cc2cc3ccccc3cc2[nH]1 do in these assays?
USP28 block: -0.1; OTUD3 inh: -5.5; USP17 inh: 61.3*; USP30 block: -41.2

What do the screens show for `COc1ccc(NCc2cc(=O)[nH]c3ccccc23)cc1`?
USP28 block: 24.4; OTUD3 inh: 12.7; USP17 inh: 15.5; USP30 block: 36.7*

Results for CCOc1ccccc1-n1cc(C(=O)c2cc(F)ccc2O)cc(C#N)c1=O ?
USP28 block: 3.7; OTUD3 inh: 4.2; USP17 inh: -7.9; USP30 block: -7.6

Results for COc1ccc2nc(N3CC(C(=O)Nc4ccc(C(N)=O)cc4)C3)sc2c1 ?
USP28 block: 32.5*; OTUD3 inh: 16.0; USP17 inh: 64.9*; USP30 block: 61.6*

What do the screens show for `Cc1cc(NC(=O)Cn2c(C)cc(-c3nnc(C4CC4)o3)c2C)ccc1F`?
USP28 block: 29.8; OTUD3 inh: 0.7; USP17 inh: 34.5*; USP30 block: 43.8*

How did Cc1cc2c3c([nH]c2cc1S(=O)(=O)N(C)C1CCCCC1)CCCC3=O do in these assays?
USP28 block: 0.8; OTUD3 inh: -1.0; USP17 inh: 48.9*; USP30 block: -22.7

How did COc1ccc(-c2nc(-c3ccc(OC)cc3)c(S(=O)(=O)CC(=O)Nc3ccc(F)cc3)[nH]2)cc1 do in these assays?
USP28 block: -18.8; OTUD3 inh: -3.3; USP17 inh: -1.6; USP30 block: 30.0*

What do the screens show for `COc1ccc(-n2c(=O)c(CCC(=O)O)nc3ccccc32)cc1`?
USP28 block: -7.3; OTUD3 inh: -8.9; USP17 inh: 50.1*; USP30 block: -45.1

How did Cc1cc(C)n(-c2ccc(C(=O)Nc3ccccc3)nn2)n1 do in these assays?
USP28 block: -1.7; OTUD3 inh: -4.0; USP17 inh: 9.3; USP30 block: 0.2

Results for CCc1ccc(NC(=O)COC(=O)c2n[nH]c3ccccc23)cc1 ?
USP28 block: 43.3*; OTUD3 inh: -18.6; USP17 inh: 71.2*; USP30 block: 27.6

Results for COc1ccc([N+](=O)[O-])cc1NC(=O)COC(=O)C1CCCN1S(=O)(=O)c1ccc(Cl)cc1 (stereo not drawn) ?
USP28 block: 3.9; OTUD3 inh: 3.8; USP17 inh: 0.2; USP30 block: 34.6*

What do the screens show for `COc1ccc(CNC(=O)Cn2c(=O)[nH]c3c(-c4ccccc4F)c[nH]c3c2=O)cc1`?
USP28 block: -47.2; OTUD3 inh: -12.2; USP17 inh: -17.7; USP30 block: -31.0

Results for Cc1noc(-c2ccc(SCC(=O)Nc3ccccc3F)nc2)n1 ?
USP28 block: -57.1; OTUD3 inh: -40.1; USP17 inh: -125.1; USP30 block: -115.0

How did CC(NC(=O)c1ccccc1)c1nc(-c2ccc(S(=O)(=O)N3CCCCC3)cc2)no1 (stereo not drawn) do in these assays?
USP28 block: 3.8; OTUD3 inh: 0.1; USP17 inh: 21.3; USP30 block: 0.1

What do the screens show for `CSc1cccc(NC2c3ccccc3C(=O)N2c2ccccc2C)c1` (stereo not drawn)?
USP28 block: 43.8*; OTUD3 inh: 6.4; USP17 inh: 19.0; USP30 block: 9.5

How did COc1cc(C#N)c(NC(=NCc2ccc(F)cc2)SC)cc1OC do in these assays?
USP28 block: 35.1*; OTUD3 inh: 7.7; USP17 inh: 53.4*; USP30 block: 47.6*

What do the screens show for `O=C(/C=C/c1ccc2c(c1)OCO2)NCc1ccc2c(c1)OCO2`?
USP28 block: 21.5; OTUD3 inh: 8.6; USP17 inh: 25.3; USP30 block: 32.5*

How did CC(=O)Nc1ccc(S(=O)(=O)NCc2ccc(C(=O)NCCN3CCCCCC3)cc2)cc1 do in these assays?
USP28 block: -5.5; OTUD3 inh: -27.4; USP17 inh: 34.6*; USP30 block: -122.8

Results for COc1ccc(C(=O)Nc2ccccc2C(=O)NCc2ccccc2)cc1 ?
USP28 block: 23.4; OTUD3 inh: 22.3; USP17 inh: 15.7; USP30 block: 91.7*

How did CC(=O)c1ccc(NC(=O)COC(=O)c2c[nH]c3ccccc23)cc1 do in these assays?
OTUD3 inh: 4.1; USP17 inh: 33.8*

What do the screens show for `COc1ccc(OC)c(-n2nnc(-c3nc(-c4ccccc4C)no3)c2C)c1`?
OTUD3 inh: 4.4; USP17 inh: 31.5*

What do the screens show for `CCOc1ccc(-c2cn3c4c(=O)n(C)c(=O)n(C)c4nc3n2-c2ccccc2F)cc1Cl`?
USP28 block: -1.3; OTUD3 inh: -2.5; USP17 inh: -0.2; USP30 block: -127.4

What do the screens show for `Cc1cccc(C(=O)Nc2ccc3c(c2)nc(CCN2CCCCC2)n3C)c1`?
USP28 block: -12.7; OTUD3 inh: -12.9; USP17 inh: -14.4; USP30 block: -20.3

Results for CC(Nc1cccc(C(F)(F)F)c1)C(=O)Nc1ccc2c(c1)OCO2 (stereo not drawn) ?
USP28 block: -8.7; OTUD3 inh: -14.2; USP17 inh: -8.2; USP30 block: -38.5

What do the screens show for `O=C(CC1C(=O)Nc2nc(-c3ccccc3)nn21)Nc1ccc(Cl)c(C(F)(F)F)c1` (stereo not drawn)?
USP28 block: -3.0; OTUD3 inh: -2.0; USP17 inh: -4.2; USP30 block: -8.3

Results for O=C(Cn1nnc(-c2ccc(F)cc2)n1)NCCc1ccccc1 ?
USP28 block: 3.5; OTUD3 inh: -3.8; USP17 inh: 73.8*; USP30 block: 1.8

Results for C[C@@H]1/C=C/CC/C=C/C(=O)[C@H](C)[C@@H]2CC[C@@H](C)[C@@](O)(O2)C(=O)C(=O)N2CCCC[C@H]2C(=O)O[C@H]([C@H](C)C[C@@H]2CC[C@@H](O)[C@H](O)C2)CC1 ?
USP28 block: 97.4*; OTUD3 inh: 43.2*; USP17 inh: 82.0*; USP30 block: 92.6*

What do the screens show for `O=C1C2CCCN2c2ccc(C(F)(F)F)cc2N1Cc1cccc(F)c1` (stereo not drawn)?
USP28 block: -43.9; OTUD3 inh: -30.8; USP17 inh: -38.1; USP30 block: -189.4

Results for COC(=O)c1ccccc1NC(=O)Cn1c(=O)n(CCCC(=O)NCc2ccco2)c(=O)c2ccccc21 ?
USP28 block: 58.5*; OTUD3 inh: 67.9*; USP17 inh: 75.7*; USP30 block: 79.8*

What do the screens show for `CC1CCN(c2ccc3nnc(CCC(=O)NCc4ccc(CN5CCOCC5)o4)n3n2)CC1`?
USP28 block: 31.1*; OTUD3 inh: 10.0; USP17 inh: 9.2; USP30 block: 18.7

How did Cc1ccc(-n2nc(C(=O)NCc3ccccc3)c3ncn(C)c(=O)c32)cc1 do in these assays?
USP28 block: 8.0; OTUD3 inh: 11.2; USP17 inh: -0.3; USP30 block: 29.7

What do the screens show for `O=C1CC(O)C(O)C23OC12C1(Oc2cccc4cccc(c24)O1)C1OC1C3O` (stereo not drawn)?
USP28 block: -3.0; OTUD3 inh: -7.4; USP17 inh: -13.9; USP30 block: -25.2

Screening data as filed in PubChem BioAssay.
